Consider 19 molecules from PubChem BioAssay (EPA / NIEHS).

Molecules are shown by their SMILES. Results filed as inconclusive are left out. Active and inactive are the calls of the source. How the source made its calls, unless noted: active means hit-call score of the fitted dose curve at least 0.9, where 1 is the maximum; inactive means score below 0.9.

The nature of experiment [1]: ACEA_ER_80hr: ACEA Biosciences xCELLigence Real-Time Cell Analysis on Estrogen Receptor Agonism for Proliferation (AID 2282667; active means hit-call score of the fitted dose curve at least 0.9, where 1 is the maximum). The settings on record: T47D proliferation, impedance (xCELLigence), 80 h. Put shortly: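 Impedance readout (RT-CES) of T47D proliferation at 80 h post-dose; gain of signal vs DMSO baseline. Compounds: 8 conc, 1:4 serial, top 100 uM final, ≤0.5% DMSO; biological duplicate.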

The nature of experiment [2]: ATG_CRE_CIS: Attagene CIS-FACTORIAL HepG2 Assay for human cAMP Responsive Element (CRE) binding protein 3 (AID 2282926). To be noted: HepG2 CRE cis-reporter, Attagene multiplexed mRNA; actives raise or lower the signal. Put shortly:
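Readout: fluorescently labelled reporter transcripts resolved by capillary electrophoresis after RT-PCR, taken 24 h post-dosing in transfected HepG2. Endogenous transcription factor activity drives each cis-element reporter; gain or loss of signal fitted relative to DMSO control.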

In experiment [3] the target is CCAAT/enhancer-binding protein beta (Homo sapiens) (UniProt P17676). The experiment can be described thus: ATG_C_EBP_CIS: Attagene CIS-FACTORIAL HepG2 Assay for human CCAAT/Enhancer Binding Protein (C/EBP) beta (AID 2282927). The settings on record: HepG2 Attagene cis-factorial transcription factor reporter; actives raise or lower the signal. Put shortly: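 HepG2 transiently transfected with multiplexed reporter units under cis-regulatory promoters reporting endogenous C/EBPb activity. After 24 h exposure, reporter mRNA assayed by RT-PCR, fluorescent labelling, HpaI digestion and capillary electrophoresis; bidirectional fitting versus DMSO.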
Sequence of CCAAT/enhancer-binding protein beta (Homo sapiens) (P17676 whole entry, looked up): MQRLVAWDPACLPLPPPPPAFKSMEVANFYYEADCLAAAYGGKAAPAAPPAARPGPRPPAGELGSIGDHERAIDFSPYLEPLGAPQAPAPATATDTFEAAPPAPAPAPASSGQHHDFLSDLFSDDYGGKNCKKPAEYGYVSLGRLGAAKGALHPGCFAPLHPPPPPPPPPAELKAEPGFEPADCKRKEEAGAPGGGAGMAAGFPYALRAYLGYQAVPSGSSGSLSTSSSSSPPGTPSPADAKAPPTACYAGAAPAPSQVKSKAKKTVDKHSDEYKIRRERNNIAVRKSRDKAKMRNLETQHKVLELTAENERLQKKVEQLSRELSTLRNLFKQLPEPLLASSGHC

Experiment [4] can be described thus: ATG_CMV_CIS: Attagene CIS-FACTORIAL HepG2 Assay for human CMV (Internal Marker) (AID 2282928).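 Further: endpoint acts as a background internal control marker rather than a target.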 The settings on record: HepG2 CMV promoter reporter, transcription factor profiling; actives raise or lower the signal. Summed up: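 24 h chemical treatment, HepG2 with transient multi-reporter transfection; RNA → oligo(dT) RT → PCR → 6-FAM extension → HpaI digest → CE fluorescence. Bidirectional fit, DMSO negative control.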

Experiment [5] in a line: ATG_DR4_LXR_CIS: Attagene CIS-FACTORIAL HepG2 Assay for human Liver X Receptor (LXR), DR4 submotif (AID 2282929). The settings on record: HepG2 Attagene DR4 cis-reporter, mRNA transcription; actives raise or lower the signal. Put shortly: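 DR4 cis-reporter in HepG2, 24 h exposure. Detection: RT-PCR, 6-FAM labelling, CE fragment analysis. Endpoint fitted bidirectionally, DMSO = baseline.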

The target of experiment [6] is Aryl hydrocarbon receptor (Homo sapiens) (UniProt P35869). Description: ATG_Ahr_CIS: Attagene CIS-FACTORIAL HepG2 Assay for human Aryl Hydrocarbon Receptor (Ahr) (AID 2282930). The settings on record: HepG2 AhR cis-factorial reporter transcription; actives raise or lower the signal. Put shortly:
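HepG2 cells transiently transfected with cis-element-driven multiplexed reporter units; endogenous AhR activity read as reporter mRNA 24 h after dosing, via RT-PCR, 6-FAM labelling, HpaI digestion and capillary electrophoresis. Bidirectional fit relative to DMSO.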

The nature of experiment [7]: ATG_AP_1_CIS: Attagene CIS-FACTORIAL HepG2 Assay for human Activator Protein 1 (AP-1) (AID 2282931). The settings on record: HepG2 Attagene cis-factorial AP-1 reporter mRNA; actives raise or lower the signal. Put shortly:
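Cis-regulated reporter units transiently expressed in HepG2 report endogenous transcription-factor activity. Signal: reporter mRNA at 24 h, via RT-PCR and fluorescent capillary electrophoresis. Endpoint derived by bidirectional fitting, DMSO as negative control.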

Experiment [8] is described as follows: ATG_AP_2_CIS: Attagene CIS-FACTORIAL HepG2 Assay for human Activator Protein 2 (AP-2) (AID 2282932). To be noted: HepG2 AP-2 cis-reporter, Attagene transcription factor profiling; actives raise or lower the signal. Summed up:
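Liver-derived HepG2 line, cis-reporter system measuring endogenous factors; 24 h dosing; reporter mRNA detected by fluorescent RT-PCR and capillary electrophoresis.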

The nature of experiment [9]: ATG_BRE_CIS: Attagene CIS-FACTORIAL HepG2 Assay for human Bone Morphogenetic Protein (BMP) Response Element (BRE) (AID 2282933). The settings on record: HepG2 BMP response element reporter, Attagene transcription factor profiling; actives raise or lower the signal. Put shortly:
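After a 24 h chemical treatment, transiently transfected HepG2 cells were lysed for RNA; reporter transcripts were quantified by fluorescent RT-PCR and capillary electrophoresis, normalised to DMSO.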

The target of experiment [10] is Retinoic acid receptor alpha (Homo sapiens) (UniProt P10276). The experiment can be described thus: ATG_DR5_RAR_CIS: Attagene CIS-FACTORIAL HepG2 Assay for human Retinoic Acid Receptor Alpha (RARE), DR5 submotif (AID 2282934).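 On AC50: reporter responds to endogenous RAR alpha beta and gamma in HepG2 not RARA alone.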 To be noted: HepG2 Attagene cis-factorial RARE DR5 reporter, mRNA; actives raise or lower the signal. Put shortly: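 HepG2 cells transiently transfected with multiplexed reporter units; DR5 cis-element drives reporter through endogenous transcription factors. After 24 h dosing, reporter mRNA quantified by RT-PCR, fluorescent labeling, HpaI digestion and capillary electrophoresis; bidirectional fitting versus DMSO.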
Sequence of Retinoic acid receptor alpha (Homo sapiens) (P10276 whole entry, looked up): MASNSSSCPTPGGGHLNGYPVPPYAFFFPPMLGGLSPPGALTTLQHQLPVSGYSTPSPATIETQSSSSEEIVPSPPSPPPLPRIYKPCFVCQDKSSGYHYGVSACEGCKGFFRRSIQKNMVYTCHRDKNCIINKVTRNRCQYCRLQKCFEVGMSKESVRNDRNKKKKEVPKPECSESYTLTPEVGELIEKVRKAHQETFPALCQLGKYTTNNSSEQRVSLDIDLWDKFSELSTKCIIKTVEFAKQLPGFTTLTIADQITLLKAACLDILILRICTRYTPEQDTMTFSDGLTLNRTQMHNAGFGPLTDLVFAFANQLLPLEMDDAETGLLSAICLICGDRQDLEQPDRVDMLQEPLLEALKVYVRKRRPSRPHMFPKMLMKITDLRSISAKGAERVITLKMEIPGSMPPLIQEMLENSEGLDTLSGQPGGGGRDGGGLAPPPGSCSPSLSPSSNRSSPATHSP

Sequence of Aryl hydrocarbon receptor (Homo sapiens) (P35869 whole entry, looked up): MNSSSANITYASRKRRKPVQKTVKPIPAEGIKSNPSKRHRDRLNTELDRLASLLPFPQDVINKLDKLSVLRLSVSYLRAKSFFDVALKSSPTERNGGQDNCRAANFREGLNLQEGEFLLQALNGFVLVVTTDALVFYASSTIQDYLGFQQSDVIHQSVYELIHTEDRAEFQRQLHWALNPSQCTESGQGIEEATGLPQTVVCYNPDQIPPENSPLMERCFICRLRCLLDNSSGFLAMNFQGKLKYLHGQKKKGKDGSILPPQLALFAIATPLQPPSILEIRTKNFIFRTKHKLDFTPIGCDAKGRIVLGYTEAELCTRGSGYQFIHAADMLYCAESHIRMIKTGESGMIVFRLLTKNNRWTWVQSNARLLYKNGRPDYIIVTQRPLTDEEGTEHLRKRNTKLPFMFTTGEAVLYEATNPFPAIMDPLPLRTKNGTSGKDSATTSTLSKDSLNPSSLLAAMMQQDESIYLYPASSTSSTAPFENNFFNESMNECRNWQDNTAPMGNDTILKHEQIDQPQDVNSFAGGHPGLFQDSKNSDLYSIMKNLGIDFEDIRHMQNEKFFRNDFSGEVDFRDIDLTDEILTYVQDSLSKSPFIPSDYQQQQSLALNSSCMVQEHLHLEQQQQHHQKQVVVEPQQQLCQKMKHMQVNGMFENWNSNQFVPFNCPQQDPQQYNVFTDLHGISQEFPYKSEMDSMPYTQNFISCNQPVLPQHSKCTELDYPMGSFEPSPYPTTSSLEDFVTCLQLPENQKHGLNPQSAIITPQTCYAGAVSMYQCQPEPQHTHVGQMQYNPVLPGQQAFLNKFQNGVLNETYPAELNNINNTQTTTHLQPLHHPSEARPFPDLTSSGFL

Take `COC(=O)CC(C)CCC=C(C)C` (stereo not drawn): the outcome in experiment [1], in experiment [2], in [3], in [4], in experiment [5] and in experiment [6] was inactive. Besides, the molecule was classed as inactive in experiment [7], in [8], in experiment [9] and in experiment [10].
On to `CCCCCCCC(=O)OCC`, for which the molecule was classed as inactive in [1], in experiment [2], in experiment [3], in [4], in experiment [5] and in experiment [6]. The call in [7], in experiment [8], in experiment [9] and in experiment [10] was inactive.
Consider `COc1ccc(-c2coc3cc(O)cc(O)c3c2=O)cc1`, for which the AC50 (in general, the concentration giving half of the maximal activity seen) is 0.673 µM (active) in experiment [1]; 21.6 µM (active) in experiment [4]; 27 µM (active) in experiment [6]; 64 µM (active) in [7]; 67.2 µM (active) in [9]. Also, the call in [2], in experiment [3], in experiment [5], in experiment [8] and in experiment [10] was inactive.
Turning to `C=CC(=O)OCCCCCCCC(C)C`, the molecule was called inactive in [1], in experiment [4], in [6], in experiment [7], in [8] and in [9]. Further, the concentration at half-maximal activity (AC50) is 77.2 µM (active) in experiment [2], 63.1 µM (active) in experiment [3], 160 µM (active) in [5] and 70.5 µM (active) in [10].
Turning to `CC(=O)c1ccccc1O`, the result in experiment [1], in [2], in experiment [3], in experiment [4], in experiment [5] and in [6] was inactive. Also, the molecule was called inactive in [7], in experiment [8] and in experiment [10].
Turning to `O=C1CCCN1C1CCCCC1`, the outcome in experiment [1], in experiment [2], in [3], in experiment [4], in experiment [5] and in experiment [6] was inactive. In addition, the result in experiment [7], in experiment [8], in experiment [9] and in [10] was inactive.
For the molecule `CCCCCCCCCCCCCCCCCCOS(=O)(=O)O`, the AC50 was 10.5 µM (active) in [1], 11.1 µM (active) in [4], 20.3 µM (active) in experiment [7] and 57.3 µM (active) in experiment [8]. Moreover, the molecule was called inactive in experiment [2], in experiment [3], in experiment [5], in [6], in experiment [9] and in experiment [10].
Regarding `CCCCNS(=O)(=O)c1ccccc1`, the outcome in [1], in experiment [2], in experiment [3], in experiment [4], in [5] and in [6] was inactive. Moreover, the molecule was called inactive in [7], in [8], in experiment [9] and in experiment [10].
`CCCCC/C=C\C/C=C\CCCCCCCC(=O)O`: the outcome in experiment [1], in experiment [2], in [3], in experiment [4], in experiment [8] and in experiment [9] was inactive. For the same molecule, in experiment [10], the call was inactive. Besides, the figures for the concentration at half-maximal activity (AC50) in [5], in experiment [6] and in experiment [7] were 76.9 µM (active), 100 µM (active) and 153 µM (active), respectively.
Take `C[Si]1(C)O[Si](C)(C)O[Si](C)(C)O[Si](C)(C)O[Si](C)(C)O1`: the molecule was called inactive in experiment [1], in experiment [2], in experiment [3], in experiment [4], in experiment [6] and in experiment [7]. Moreover, the result in experiment [8] and in [10] was inactive. Further, the half-maximal activity concentration (AC50) in [5] is 36.2 µM (active).
As for `CC(C)(C)C1CCC(=O)CC1`, the result in [1], in experiment [2], in [3], in experiment [4], in [6] and in experiment [7] was inactive. In addition, the outcome in experiment [8] and in [10] was inactive. For the same molecule, the AC50 in [5] is 160 µM (active).
Consider `O=C1CCCCC1C1CCCCC1` (stereo not drawn), for which the outcome in experiment [1], in [2], in experiment [3], in experiment [4], in experiment [5] and in experiment [6] was inactive. The outcome in experiment [7], in experiment [9] and in [10] was inactive.
In the case of `CCc1occc(=O)c1O`, the result in [1], in [2], in experiment [3], in experiment [4], in [5] and in [7] was inactive. Further, the molecule was called inactive in experiment [9] and in experiment [10]. Besides, the AC50 in experiment [6] is 65.6 µM (active).
For the molecule `CC/C=C\C/C=C\C/C=C\CCCCCCCC(=O)OC`, the call in experiment [1], in [2], in experiment [3] and in experiment [4] was inactive. For the same molecule, the AC50 was 71.1 µM (active) in experiment [5]; 47.6 µM (active) in experiment [6]; 70.6 µM (active) in experiment [7]; 167 µM (active) in experiment [9]; 100 µM (active) in [10].
On to `c1ccc2c(c1)[nH]c1ccccc12`, for which the molecule was called inactive in experiment [1], in experiment [2], in experiment [3], in experiment [4], in experiment [5] and in [7]. In addition, the molecule was classed as inactive in experiment [9] and in experiment [10]. Also, in [6], the AC50 was 18 µM (active).
With `CCCCc1ccc(Cl)cc1`, the outcome in experiment [1], in experiment [2], in experiment [3], in experiment [4], in experiment [5] and in experiment [6] was inactive. Besides, the call in experiment [7], in experiment [9] and in experiment [10] was inactive.
For the molecule `NNS(=O)(=O)c1ccc(Oc2ccc(S(=O)(=O)NN)cc2)cc1`, the call in [1], in experiment [2], in [3], in experiment [4], in experiment [5] and in experiment [7] was inactive. Also, the call in [9] and in experiment [10] was inactive. In addition, the concentration at half-maximal activity (AC50) in experiment [6] was 62.3 µM (active).
Turning to `C=C(C)C1CC=C(C)CC1` (stereo not drawn), the result in experiment [1], in experiment [2], in experiment [3], in [4], in experiment [5] and in [6] was inactive. Besides, the outcome in experiment [7] and in experiment [9] was inactive.
`COCC(=O)O`: the outcome in experiment [1], in experiment [2], in [3], in [4], in experiment [5] and in experiment [6] was inactive. Besides, the result in [7], in experiment [8] and in experiment [10] was inactive.
